FLuc inh: Photinus pyralis luciferase inhibition; Potency, µM (highest dose often 115 µM), usual class: inhibitors; purified P. pyralis luciferase, luminescence, biochemical; P08659; 76,000 compounds, 2.5% hits; AID 1347043; note: nearly all actives have a fitted effect of over 65% in size
Target sequence (P08659 whole entry, looked up): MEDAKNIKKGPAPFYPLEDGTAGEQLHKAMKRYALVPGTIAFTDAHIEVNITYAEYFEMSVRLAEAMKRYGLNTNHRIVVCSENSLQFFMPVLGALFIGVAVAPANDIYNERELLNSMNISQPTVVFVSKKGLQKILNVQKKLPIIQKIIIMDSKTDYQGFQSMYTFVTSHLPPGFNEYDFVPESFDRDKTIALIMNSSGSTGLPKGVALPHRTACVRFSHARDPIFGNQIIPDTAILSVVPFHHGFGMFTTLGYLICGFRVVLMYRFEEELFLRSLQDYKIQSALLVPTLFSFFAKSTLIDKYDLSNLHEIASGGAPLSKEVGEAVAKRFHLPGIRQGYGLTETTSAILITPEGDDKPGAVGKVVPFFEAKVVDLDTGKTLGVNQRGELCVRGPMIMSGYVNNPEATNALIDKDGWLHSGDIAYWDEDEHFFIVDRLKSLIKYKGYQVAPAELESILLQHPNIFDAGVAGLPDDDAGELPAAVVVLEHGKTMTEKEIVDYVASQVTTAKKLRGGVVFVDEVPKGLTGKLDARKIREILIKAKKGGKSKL
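Luminescence read by CCD imager after adding enzyme (10nM final) to wells holding compound, titrated in qHTS. Substrates 10uM each D-luciferin and ATP; buffer 50mM Tris acetate pH 7.5, 10mM Mg acetate, Tween-20, BSA.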
HEK293 tox: kills HEK 293 cells | AID 1345083 | Potency, µM (top dose mostly 115 µM), for inactives: at the highest dose activity change, negative = cytotoxicity, hits mostly inhibitors | HEK 293 viability, ATP luminescence (CellTiter-Glo), 48-72 h | 94,000 compounds, 6.6% hits; note: nearly all actives have a fitted effect of over 60% in size
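CellTiter-Glo luminescence (cellular ATP) was read after 48 or 72 hr of compound exposure at 37 degree Celsius. Cells were HEK 293 plated at 250 cells/well.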
SNCA viab count: counter-screen for SNCA expression inhibitors: cell viability; HEK-293-SNCA-luc viability, GF-AFC fluorescence, 24 h; Potency, µM (highest dose often 57.1 µM), for inactives: top-dose activity change, negative = cytotoxicity, usual class: cytotoxic; 150,000 compounds, 0.12% hits;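 note: 0% = DMSO-treated cells and -100% = medium-only wells without cells; nearly all actives have a fitted effect of over 30% in size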
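HEK-293-SNCA-luc cells (1500/well) plated 24 h, then exposed 24 h to a dilution series; GF-AFC added 30 min at 37C, fluorescence 405/540 nm; normalised to medium-only and DMSO wells, Hill fit.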
3T3 cytotox: NIH 3T3 cell cytotoxicity | NIH 3T3 viability, CellTiter-Glo ATP luminescence, 48-72 h | Potency, µM (doses to about 96.7 µM), for the others: top-dose activity change, negative = cytotoxicity, hits mostly inhibitors | 94,000 compounds, 4.3% hits; note: nearly all actives have a fitted effect of over 55% in size
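Cells were seeded at 400 per well, treated with pin-transferred compound, and kept 48 or 72 hr at 37 °C before CellTiter-Glo addition and luminescence imaging of cellular ATP.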
SNCA expr inh: inhibitors of alpha-synuclein (SNCA) gene expression; HEK-293 SNCA-luciferase knock-in, luminescence, 24 h; Potency, µM (doses to about 57.2 µM), inactives show top-dose activity change, negative = inhibition, hits mostly inhibitors; 140,000 compounds, 0.17% hits; AID 1671194;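 note: plate controls were DMSO cells for no effect and cell-free wells for full effect; nearly all actives have a fitted effect of over 45% in size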
NPR1 antag: blocks ANP-stimulated signaling of human Npr1 receptor | 76,000 compounds, 1.6% hits | Potency, µM (doses to about 46.3 µM), for inactives: top-dose activity change, negative = inhibition, most hits filed as inhibitors | HEK293 hNpr1 GloSensor cGMP, ANP-stimulated luminescence | AID 1347048; calls by dose curve; note: nearly all actives have a fitted effect of over 60% in size
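Compound pre-incubated 30 min at room temperature on GloSensor-loaded HEK293 cells stably carrying hNpr1 and the pGS-40F cGMP biosensor. Stimulation uses hNppA at 0.1 nM final; luminescence is taken at baseline and 20 min post-agonist.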
* = called active by the depositor; i = inactive; ? = inconclusive; · = not tested or not shown; [ ] = remark or other dose. This is a sample that favours compounds with a hit; in the whole collection about 7.2% have one here. Unless noted, calls come from the whole dose curve; as a rule, active = well fitted curve in the direction sought with a large enough effect; inconclusive = small, poorly fitted or top-dose-only effect, or another doubt; inactive = no such curve, though single readings can be large; an effect the other way counts as inactive or inconclusive. Unless noted, % is set by controls: 0 for no effect and ±100 for the full control effect; potency is the fitted concentration of half-maximal effect.

SMILES	FLuc inh	HEK293 tox	SNCA viab count	3T3 cytotox	SNCA expr inh	NPR1 antag
CNC(=O)c1ccc(NC(=O)c2nc(C(O)c3ccccc3F)oc2C)cc1 (configuration not stated)	i	?	-7%[87.6 µM]	-33%[138 µM]	-7%[87.6 µM]	-1%[70.6 µM]
COc1ccccc1-c1cccc(CN2CCCC(C(=O)N3CCC(c4ccccc4)CC3)C2)c1 (configuration not stated)	·	40µM*	-14%	?	-11%	·
COc1ccc(Cn2c(C3CCN(C(=O)Cc4ccc(Cl)cc4)CC3)n[nH]c2=O)cc1	i	?	13%	35µM*	-1%	-13%
Fc1ccccc1-c1noc(NCc2ccccc2)n1	28µM*	?	2%	?	113%	-8%
COc1ccc(CN2CC(COc3ccccc3)Oc3ncccc3[S+]2(=O)[O-])cc1 (configuration not stated)	·	22µM*	-8%[23.9 µM]	?	13%[25.6 µM]	·
CN(C)C(=O)C(C)(C)Oc1nn(Cc2cccc(Cl)c2)c2ccccc12	i	79µM*	-17%[87.6 µM]	?	?	-10%[70.6 µM]
CN1CCCC1c1nc(C2CN(C(=O)CC3CCCCC3)C2)no1 (configuration not stated)	·	-5%	1%	-7%	13%	·
Cn1cc(-c2cc(=O)c3ccnc(NCc4ccc5c(c4)OCO5)c3o2)cn1	?	?	-3%[87.6 µM]	25µM*	6%[87.6 µM]	0%[70.6 µM]
COc1ccc(NC(=O)CN2C(=O)NC(c3ccc(Cl)cc3)C3=C2COC3=O)cc1Cl (configuration not stated)	?	?	-19%	25µM*	-28%	-21%
COc1ccc(C(=O)N2C[C@@H]3C[C@H](C2)c2c(NC(=O)Nc4ccccc4)ccc(=O)n2C3)cc1	i	10µM*	-28%	i	?	-2%
CC(=O)NCCNC[C@@H]1C=C(C)[C@H](Cc2nnc(-c3cncn3C)o2)C[C@H]1C(C)C	i	-15%[172 µM]	-22%[87.6 µM]	-9%[174 µM]	-13%[87.6 µM]	-3%[70.6 µM]
CC(C)C(=O)N1CCC(Cc2noc(-c3ccccc3)n2)C1 (configuration not stated)	?	-28%	4%	-24%	5%	-18%
C#CCNC(=O)C1CCCCN1Cc1ccc(-c2cccs2)cc1 (configuration not stated)	·	?	10%[12.5 µM]	?	-11%[87.6 µM]	·
Cc1ccc(OC2(C(=O)O)CCN(Cc3ccc(CO)o3)CC2)cc1	i	1%	2%	1%	1%	7%
O=C(/C=C/c1ccc(O)cc1)O[C@H]1[C@H](OC2CCCCC2O)O[C@H](CO)[C@@H](O)[C@@H]1O (some centres not stated)	·	·	-3%[23.9 µM]	·	·	·
COC1CCN(c2cc(-c3ccccc3)nc3c(C)noc23)CC1	i	?	-3%[87.6 µM]	?	4%[87.6 µM]	2%[70.6 µM]
COCCN1C(=O)CS(=O)(=O)C12CCN(C(=O)CCc1ccccc1OC)CC2	i	-14%	9%	-20%	-9%	-4%
CCCCNC(=O)C1CCN(C(=O)c2nnn3c2COC(c2ccc(OC)cc2)C3)CC1 (configuration not stated)	i	-2%	-5%	i	?	-1%
Cc1ccc(-c2cnc([C@@H]3COCCN3C(C)C)[nH]2)cc1	i	112µM*	-10%[87.6 µM]	?	5%[87.6 µM]	3%[70.6 µM]
CCOc1ccccc1CN1CCC2(CCN(C(=O)Cc3ccccn3)CC2)Oc2ccccc21	i	?	?	?	-10%	5%
Cc1cccc(-c2noc(-c3nc(C)no3)n2)c1	25µM*	-19%	-5%	-12%	108%	-3%
c1ccc(OCc2noc(CN3CCN(C(c4ccccc4)c4ccccc4)CC3)n2)cc1	i	?	-3%	-8%	2%	3%
COCCNC(=O)c1coc(COc2ccc3c(c2)C(c2cccc(F)c2)N(C(=O)C2CC2)CC3)n1 (configuration not stated)	i	?	14%	?	-5%	-9%
Cc1ccc(-c2c(C(=O)NCCc3ccc(Cl)cc3)nc3sccn23)cc1	·	35µM*	-9%	?	-7%	·
O=C(Cc1ccccn1)N1CCCC1C(=O)N1CCCC1c1nc2ccncc2[nH]1 (configuration not stated)	·	-7%	2%	-5%	10%	·
SMILES	FLuc inh	HEK293 tox	SNCA viab count	3T3 cytotox	SNCA expr inh	NPR1 antag
Oc1ccc(OCc2ccccc2)cc1	·	·	6%	·	19%	·
Cc1ccc(S(=O)(=O)N2CCCN(C)c3ccccc32)c(C)c1	i	?	-6%	?	-21%	3%
Cc1ccc(C(=O)N2CCCC3(CCNCC3)CC2)cc1Cl	i	?	?	79µM*	6%	-1%
NC(=O)c1cccnc1N1CCC2(CCCN(Cc3ccccc3F)C2)C1 (configuration not stated)	i	-31%	5%	0%	-7%	2%
COc1ccc(NC(=O)c2cnc3n[nH]c(-c4ccc(OC)cc4C)c3n2)cc1	i	?	-13%[87.6 µM]	45µM*	-10%[87.6 µM]	4%[70.6 µM]
Cc1noc(C)c1-c1cc2c(cc(C)n2C)c(-c2cnn(C)c2)n1	i	?	1%[87.6 µM]	40µM*	42%[87.6 µM]	-1%[70.6 µM]
O=C1CCN(C(=O)CC2CCCC2)CCCC(c2nc(-c3ccccc3)no2)CCN1 (configuration not stated)	i	?	-15%	?	3%	1%
Cc1nc(C(=O)N2CCOc3c(O)cc(-c4cccc(Cl)c4)cc3C2)cs1	i	18µM*	?	?	-30%	?
C=C1CCC2C(C)(C)CC(O)CC2(C)C1CCC(C)CC(=O)O (configuration not stated)	·	·	-5%	·	·	·
COC(=O)N1CCCC(C(=O)N2CCCC(c3nc4ccncc4[nH]3)C2)C1 (configuration not stated)	·	-8%	-1%	-7%	9%	·
Cc1nnc2ccc(N3CCC(N[S+](=O)([O-])c4ccccc4)CC3)nn12	·	45µM*	·	32µM*	·	·
CC(NC(=O)CCc1ccccc1)C(=O)N1CCN(c2ccccn2)CC1 (configuration not stated)	i	?	3%	?	-26%	-1%
Cc1ccc(C)c(C(=O)N2CCN(C(=O)c3nnn4c3COC(c3ccccc3)C4)CC2)c1 (configuration not stated)	i	40µM*	4%	-15%	9%	-22%
C#CCNC(=O)c1nc(-c2ccccc2OC)c2ccccn12	·	-4%	-5%	-17%	11%	·
